According to the supplement of paper PMC6897291:
Structures can show the parent of a compound that is named as a salt.

System: RIVA
Test: growth inhibition by drug plus 177Lu-lilotomab satetraxetan (1 - RLU/untreated control) (fraction); higher = stronger inhibition
Conditions: 10 nM; time (day): 3; 177Lu-lilotomab satetraxetan 0.5 ug/ml
In short: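 RIVA or U-2932 cells were left untreated or pretreated for 18 h with a radiolabelled anti-CD37 antibody conjugate (~600 MBq/mg) at 0.5 µg/ml for RIVA or 1 µg/ml for U-2932. The cells were then washed and seeded at 3,000 cells/well on plates pre-printed with the Selleck Cambridge Cancer Compound library, dosed at 10/100 nM for RIVA and 10/1,000 nM for U-2932. From day 3, RealTime-Glo luminescence was read daily after 1 h at 37°C. Growth inhibition was taken as one minus RLU over the mean of the untreated no-drug wells, of which there were 48 per plate.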

| SMILES | growth inhibition by drug plus 177Lu-lilotomab satetraxetan |
| --- | --- |
| CNCc1ccc(-c2[nH]c3cc(F)cc4c3c2CCNC4=O)cc1 | 0.384 |
| O=C(O)c1ccc(-c2c[nH]c3ncc(-c4ccccc4)cc23)cc1C1CCCC1 | 0.472 |
| CC(=O)c1c(C)c2cnc(Nc3ccc(N4CCNCC4)cn3)nc2n(C2CCCC2)c1=O | 0.392 |
| CCN(CC)CCCCNc1ncc2cc(-c3cc(OC)cc(OC)c3)c(NC(=O)NC(C)(C)C)nc2n1 | 0.539 |
| CCC(C)(C)C(=O)O[C@H]1C[C@@H](C)C=C2C=C[C@H](C)[C@H](CC[C@@H]3C[C@@H](O)CC(=O)O3)[C@H]21 [Simvastatin (Zocor)] | 0.493 |
| CC[C@H](Nc1ncnc2[nH]cnc12)c1nc2cccc(F)c2c(=O)n1-c1ccccc1 | 0.367 |
| CC(C=CC(=O)NO)=CC(C)C(=O)c1ccc(N(C)C)cc1 (stereo not drawn) [Trichostatin A (TSA)] | 0.467 |
| COc1ccc2c3n(c(=NC(=O)c4cccnc4)nc2c1OC)CCN3 | 0.429 |
| NC(=O)c1ccc(-c2nc(-c3ccccn3)c(-c3ccc4c(c3)OCO4)[nH]2)cc1 | 0.633 |
| CNC(=O)c1cc(Oc2ccc(NC(=O)Nc3ccc(Cl)c(C(F)(F)F)c3)c(F)c2)ccn1 [Regorafenib (BAY 73-4506)] | 0.632 |
| Cc1cnc(Nc2ccc(OCCN3CCCC3)cc2)nc1Nc1cccc(S(=O)(=O)NC(C)(C)C)c1 | 0.273 |
| CCOc1ccc(Nc2nc(-c3c(C)nc4ccccn34)cs2)cc1 | 0.559 |
| CC(C)C[C@H](NC(=O)[C@H](Cc1ccccc1)NC(=O)c1cnccn1)B(O)O [Bortezomib (Velcade)] | 0.955 |
| O=C1CN2Cc3c(ccc(Cl)c3Cl)N=C2N1 [Anagrelide] | 0.547 |
| Cc1cc(Nc2cc(N3CCN(C)CC3)nc(/C=C/c3ccccc3)n2)n[nH]1 | 0.336 |
| CCc1cc(Nc2nccc(-c3c(-c4ccc(OC)c(C(=O)Nc5c(F)cccc5F)c4)nc4ccccn34)n2)c(OC)cc1N1CCC(N2CCN(S(C)(=O)=O)CC2)CC1 | 0.374 |
| O=C1CN2Cc3c(ccc(Cl)c3Cl)N=C2N1 [Anagrelide hydrochloride] | 0.579 |
| O=C(NCCCNc1nc(Nc2cccc(NC(=O)N3CCCC3)c2)ncc1I)c1cccs1 | 0.795 |
| CCC[C@H](NC(=O)/C(C#N)=C/c1cccc(Br)n1)c1ccccc1 | 0.529 |

| SMILES | growth inhibition by drug plus 177Lu-lilotomab satetraxetan |
| --- | --- |
| COc1cc2nc(N3CCCN(C)CC3)nc(NC3CCN(Cc4ccccc4)CC3)c2cc1OC | 0.498 |
| C#Cc1cccc(Nc2ncnc3cc(OCCOC)c(OCCOC)cc23)c1 [Erlotinib HCl] | 0.595 |
| CN(C)c1ccccc1CN1CCCN(Cc2ccccc2N(C)C)C1c1ccncc1 | 0.403 |
| COc1cc2c(NC3CCN(C)CC3)nc(N3CCCN(C)CC3)nc2cc1OCCCN(C)C | 0.365 |
| COc1ccc(COc2cc3oc(=O)c4cc(C(C)O)ccc4c3cc2OC)cc1 (stereo not drawn) [Palomid 529] | 0.337 |
| CO[C@@H](C(=O)N1Cc2[nH]nc(NC(=O)c3ccc(N4CCN(C)CC4)cc3)c2C1)c1ccccc1 | 0.555 |
| Cn1cc(C2=C(c3ccc(Cl)cc3Cl)C(=O)NC2=O)c2ccccc21 | 0.449 |
| CCc1ccc(CCOc2ccc(CC3SC(=O)NC3=O)cc2)nc1 (stereo not drawn) [Pioglitazone (Actos)] | 0.53 |
| O=C(O)C1(C(=O)O)CCC1.[NH2-].[NH2-].[Pt+2] [Carboplatin] | 0.458 |
| CS(=O)(=O)c1ccc(C(=O)Nc2ccc(Cl)c(-c3ccccn3)c2)c(Cl)c1 [Vismodegib (GDC-0449)] | 0.631 |
| OCCn1cc(-c2ccc3c(c2)CC/C3=N\O)c(-c2ccncc2)n1 | 0.513 |
| CC[C@@H]1C(=O)N(C)c2cnc(Nc3ccc(C(=O)NC4CCN(C)CC4)cc3OC)nc2N1C1CCCC1 | 0.93 |
| CC[C@]1(O)C[C@H]2CN(CCc3c([nH]c4ccccc34)[C@@](C(=O)OC)(c3cc4c(cc3OC)N(C=O)[C@H]3[C@@](O)(C(=O)OC)[C@H](OC(C)=O)[C@]5(CC)C=CCN6CC[C@]43[C@@H]65)C2)C1 [Vincristine] | 0.964 |
| CC(C)(C)c1ccc(S(=O)(=O)/C=C/C#N)cc1 | 0.438 |
| Cc1cn(-c2cc(NC(=O)c3ccc(C)c(Nc4nccc(-c5cccnc5)n4)c3)cc(C(F)(F)F)c2)cn1 [Nilotinib (AMN-107)] | 0.372 |
| CC(C)(C#N)c1cc(Cn2cncn2)cc(C(C)(C)C#N)c1 [Anastrozole] | 0.481 |
| C=CCn1c(=O)c2cnc(Nc3ccc(N4CCN(C)CC4)cc3)nc2n1-c1cccc(C(C)(C)O)n1 | 0.447 |
| Cn1cnc(N)c2ncnc1-2 [3-Methyladenine] | 0.557 |
| CCc1c2c(nc3ccc(OC(=O)N4CCC(N5CCCCC5)CC4)cc13)-c1cc3c(c(=O)n1C2)COC(=O)[C@]3(O)CC [Irinotecan HCl Trihydrate (Campto)] | 0.219 |
